Assay outcomes as filed in PubChem.
In the library only some 4.7% were active in any assay of this set; here they are far more common.
TRHR PAM = allosteric enhancers of human TRH receptor | P34981 | hit rate 0.66% among 360,000 | TRHR cells, fluo-8 calcium fluorescence, EC20 TRH enhancement | enhancement, % at 2 µM; in the data active = enhancement above about 30%
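TRHR-expressing cells loaded with fluo-8 calcium dye were read kinetically (ex 480/em 530) during compound addition, then stimulated with an EC20 of TRH (10 nM final). Enhancement of the Gq-mediated intracellular calcium response was scored.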
D1 potentiator = enhances dopamine response at the human D1 receptor. AID 504651. hit rate 0.036% among 360,000. P21728. potentiation, % at 10 µM. HEK293 TREx D1 cells, calcium flux, dopamine EC20 potentiation; in the data active = potentiation above about 30%
Target sequence (P21728 whole entry, looked up): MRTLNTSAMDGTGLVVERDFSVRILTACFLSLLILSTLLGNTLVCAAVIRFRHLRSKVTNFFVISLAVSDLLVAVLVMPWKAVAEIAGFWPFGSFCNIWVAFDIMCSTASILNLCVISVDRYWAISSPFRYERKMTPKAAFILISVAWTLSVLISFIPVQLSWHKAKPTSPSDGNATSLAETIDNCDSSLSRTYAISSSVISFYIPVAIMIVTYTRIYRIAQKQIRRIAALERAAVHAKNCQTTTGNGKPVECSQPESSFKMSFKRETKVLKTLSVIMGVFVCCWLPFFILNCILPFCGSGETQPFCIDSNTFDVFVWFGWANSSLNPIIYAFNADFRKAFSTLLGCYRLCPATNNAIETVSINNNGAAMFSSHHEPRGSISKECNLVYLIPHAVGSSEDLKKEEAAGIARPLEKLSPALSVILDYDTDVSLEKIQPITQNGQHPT
D1 antag = blocks dopamine activation of the human D1 receptor; HEK293 TREx D1 cells, calcium flux, dopamine EC80; active compounds read low; hit rate 3.2% among 360,000; AID 504652; activity change, negative = inhibition, % at 10 µM; P21728; in the data active = activity change below about -30%
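After overnight tetracycline induction at 30 C, force-coupled D1 HEK293 cells took up a no-wash calcium dye at room temperature. Compounds were added and monitored 180 s, and the response to EC80 dopamine was then recorded.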
D1 ag = human D1 receptor agonism. P21728. HEK293 T-REx D1 cells, calcium flux, agonist mode. activation, % at 2 µM. hit rate 1% among 360,000. AID 504660
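Tetracycline-induced HEK293 TREx D1 cells, force-coupled to calcium signalling, were dye-loaded with a no-wash calcium kit. Compound was pin-added after a 10 s baseline. Fluorescence was read kinetically at 1 cycle/s for 180 s, with calcium rises flagged as agonism.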
TRHR agonist = agonists of human TRH receptor | P34981 | TRHR cells, calcium flux fluo-8, FDSS agonist mode | activation, % at 2 µM | hit rate 0.18% among 360,000 | AID 493084
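Agonist-mode FDSS calcium read (Ex 480/Em 530, 1 s cycles) in 1536-well TRHR cells with fluo-8 dye, after 10-cycle baseline and 23 nL compound addition; TRH at EC20 (10 nM final) added afterwards for the enhancer phase.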
Large screens that a line does not name were inactive; ! = not confirmed by another sample. Rule as the data show it, unless noted: active = activation above about 30%; inactive = the rest.

O=C(COc1ccccc1)Nc1cccc(-c2ccc(N3CCOCC3)nn2)c1	D1 antag -73
CC(=O)c1ccc(NC(=O)CSc2nccn2Cc2ccc3c(c2)OCO3)cc1	none
O=C(Nc1ccccc1)Nc1nc(Nc2cc(F)cc(F)c2)nc(NC2CCCC2)n1	none
CCC(=O)Nc1c(-c2ccc(C)cc2)nc2ccc(C)cn12	none
COc1ccc(CCNC(=O)Cn2cc(S(=O)(=O)Cc3ccccc3F)c3ccccc32)cc1OC	none
O=C1C2CCCCN2C(=O)N1CCN1CCN(c2ccc([N+](=O)[O-])cc2)CC1 (stereo not given)	D1 antag -33
COc1ccc(NC(=O)c2cccs2)cc1	none
Cc1cccc(-n2ncc3c(NCCc4ccc(S(N)(=O)=O)cc4)ncnc32)c1	D1 antag -48
Cn1cnnc1SCC(=O)Nc1ccc(C#N)cc1	D1 antag -36.5
CCOc1ccc(-c2cn3c(n2)sc2cc(C(=O)NCCCc4ccccc4)ccc23)cc1	none
CCC(C)(C)C1CCc2c(sc(NC(=O)C3c4ccccc4Oc4ccccc43)c2C(N)=O)C1 (stereo not given)	TRHR PAM 43.1
N#Cc1nc(Nc2ccc(C(F)(F)F)cc2)nc(NC2CCCC2)n1	none
NC(=O)NC(=O)COC(=O)c1cccc(S(=O)(=O)N2CCCCCC2)c1	D1 antag -43.6
O=C(Nc1cccc(NC(=O)c2ccc(Cl)cc2)n1)c1ccc(Cl)cc1	D1 antag -33
CCN(CCN(C)C)C(=O)Cn1ncc2c1-c1cc(C)ccc1OC2	D1 antag -33.2
CCCc1cc(=O)n2[nH]c(NCc3c(F)cccc3Cl)nc2n1	D1 antag -30.2!
CC(=O)Nc1ccc(S(=O)(=O)N2CCOCC2)cc1	none
CCCc1nc2oc3ccccc3c(=O)c2c(=O)n1-c1ccc(C)cc1	D1 ag 37
COc1cccc(C(=O)N(Cc2ccc(N(C)C)cc2)Cc2ccco2)c1	none
Cc1ccc2[nH]c(C(=O)N3CCCC(Nc4ccc(F)cc4)C3)cc2c1 (stereo not given)	D1 antag -30.1
Cc1ccc2cc(NC(=O)c3ccc(C(C)(C)C)cc3)ccc2n1	none
CSc1ncc(CN2CCCCC2C(=O)Nc2ccc(Oc3ccccc3)nc2)cn1 (stereo not given)	D1 antag -31
Cc1cccc(NC(=O)CCCSc2nc3ccccc3[nH]2)c1	none
N#C/C(=C\c1c[nH]c2ccccc12)C(=O)Nc1ncc(Cc2ccc(Cl)cc2Cl)s1	D1 ag 35
O=C(Nc1ccc(F)cc1)NC1CCCCCCC1	D1 antag -35
Cc1ccc(OCC(=O)OCCN2C(=O)c3ccccc3C2=O)cc1C	none
Nc1ccc(NC(=O)NC2CCCCC2)cc1[N+](=O)[O-]	D1 antag -77
COc1ccccc1N(CC(=O)NCCSCc1ccc(Cl)cc1)S(C)(=O)=O	D1 antag -58.3!
Cc1cc(C)c2oc(-c3ccc(C)c(NC(=O)/C=C/c4ccco4)c3)nc2c1	none
CSC1=NSC2=NC(=O)/C(=C\c3cccs3)C(=N)N12	none
CCn1nc(C)c2c(-c3ccccc3)cc(=O)n(C(C)C(=O)NCc3ccccc3OC)c21 (stereo not given)	none
O=C(NCc1ccc(F)cc1)C1CCN(S(=O)(=O)c2ccc(Br)s2)CC1	D1 antag -30
CCOc1ccc(NC(=O)COc2ccc(-n3cnnn3)cc2)cc1	none
CCOCCCN(Cc1ccco1)S(=O)(=O)c1csc(C(N)=O)c1	D1 antag -50
COc1ccc(CN2CCc3cc(OC)c(OC)cc3C2)cc1O	D1 antag -48
Cc1onc(-c2ccccc2)c1C(=O)Nc1ccc(S(=O)(=O)Nc2nccs2)cc1	D1 antag -40.2
COc1ccc(NC(=O)c2cc3c(=O)n(Cc4ccco4)ccc3nc2C)cc1	none
FC(F)(F)c1ccc(NC(=S)NC2CCCCC2)cc1	D1 antag -43.9
Cc1cccc(-n2c(C)cc(C(=O)C(=O)Nc3ccccc3F)c2C)c1C	none
O=C(Cc1ccc(Cl)cc1)Nc1cccc(S(=O)(=O)Nc2ccccc2F)c1	none
Cc1ccccc1N1CCN(C(=O)CN2C(=O)c3ccccc3C2=O)CC1	none
COc1ccc(OCc2nc3ccccc3n2C(C)c2ccccc2)cc1 (stereo not given)	none
OC(c1cc(-c2ccc(Cl)cc2)nc2ccccc12)C1CCCCN1 (stereo not given)	none
COc1ccc(OCCOC(=O)c2cc(S(=O)(=O)N3CCOCC3)c(Cl)cc2Cl)cc1	none
Cc1ccc(S(=O)(=O)N2CCC(C(=O)OCC(=O)N(C)C3CCCCC3)CC2)cc1C	D1 antag -38
CCCNC(=S)Nc1cccc(C(F)(F)F)c1	none
CCN(CC)C1=NS(=O)(=O)c2cc([N+](=O)[O-])ccc21	TRHR PAM 34.3
Cc1cc(C)nc(NC(=O)c2c(-c3c(Cl)cccc3Cl)noc2C)n1	none
Cc1nc2ccccn2c1-c1csc(Nc2cccc(O)c2)n1	none
COc1ccc(CNC(=O)c2ccc3c(c2)nc2n3CCCCC2)c(OC)c1	none
O=C(Nc1c2c(nc3ccccc13)CCCC2)c1ccccc1F	D1 antag -37
CC(C)[C@H](NS(=O)(=O)c1ccc2c(c1)OCCO2)C(=O)OCC(=O)Nc1cccc(Cl)c1Cl	D1 antag -31
Cc1ccc(C)c(NC(=O)Cn2ncc3c([nH]c4ccccc43)c2=O)c1	none
C/C(=N/NC(=O)c1ccc(C)s1)c1cccnc1	none
COc1ccc(NC(=O)NNS(=O)(=O)c2ccc(Br)cc2)cc1	none
CCN(CC)S(=O)(=O)c1ccc(C(=O)/C=C/c2ccc(-c3ccc([N+](=O)[O-])cc3)o2)cc1	D1 antag -54.1
O=C(CCCc1nc(-c2ccc(Cl)cc2)no1)N1CCOCC1	D1 antag -40.8
C=C(C)c1cccc(C(C)(C)NC(=O)Nc2ccc(C)cn2)c1	D1 ag 30
O=c1c2ccccc2n2c(-c3ccc(Cl)cc3)nnc2n1CCc1ccccc1	none
S=C(Nc1ccc(Br)cc1)NC1CCCC1	D1 antag -50
O=C(O)c1c(Cl)c(Cl)c(Cl)c(Cl)c1C(=O)N1CCOCC1	D1 antag -35.5
COC(=O)c1ccc(OCC2c3cc(OC)c(OC)cc3CCN2C(=O)c2ccccc2F)cc1 (stereo not given)	none
CC(CCN1CCN(c2ccccc2)CC1)c1ccccc1 (stereo not given)	D1 antag -54
CCN1CCC(N(Cc2ccc(F)cc2)C(=O)Nc2cccc(C(F)(F)F)c2)CC1	D1 ag 100.2
CC(C)(C)OC(=O)n1cc(/C=N/NC(=O)c2ccco2)c2ccccc21	TRHR PAM 31
COC(=O)c1sccc1S(=O)(=O)N1CCCC(N(C)CCc2ccccn2)C1 (stereo not given)	D1 antag -34.7
COc1cc(OC)c(C2C=C(c3ccc(C)cc3)Nc3c(C(=O)Nc4ccccc4)cnn32)cc1OC (stereo not given)	D1 antag -45.2
